Records with an inconclusive call do not appear. Calls of active or inactive are those of the source. Calls come from the whole dose curve; as a rule, active = well fitted curve in the direction sought with a large enough effect; inconclusive = small, poorly fitted or top-dose-only effect, or another doubt; inactive = no such curve, though single readings can be large; an effect the other way counts as inactive or inconclusive.
Key:
[1] = test system: HEK293; assay: Cytotoxic Profiling of Annotated Libraries Using Quantitative High-Throughput Screening (AID 1296008); details: Five cell lines viability, CellTiter-Glo ATP luminescence, 48-72 h; max response: active compounds read low; note: nearly all actives have a fitted effect of over 60% in size; note: potency is the fitted concentration of half-maximal effect; for max response: % is set by controls: 0 for no effect and ±100 for the full control effect
How it was run: (§1)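 Compounds were pin-transferred onto cells and incubated 48 or 72 hr at 37 degree Celsius, 95% humidity. CellTiter-Glo was added, plates sat 10 min at room temperature, then ATP-coupled luminescence was imaged as the viability read-out.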

[2] = test system: HaCat; assay: as above; details: Five cell lines viability, CellTiter-Glo ATP luminescence, 48-72 h; max response: active compounds read low
How it was run: as §1

[3] = test system: NIH3T3; assay: as above; details: Five cell lines viability, CellTiter-Glo ATP luminescence, 48-72 h; max response: active compounds read low
How it was run: as §1

[4] = test system: HACAT; assay: qHTS assay to identify novel small-molecules to repurpose for Merkel cell carcinoma treatment (AID 1296009); details: MCC and control cell lines, CellTiter-Glo viability, 72 h; at 44.8 µM (top of the series) unless noted; note: nearly all actives have a fitted effect of over 60% in size
How it was run: (§2)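 qHTS format: cells treated with library compounds in DMSO across 8 (NPC) or 11 (MIPE) concentrations. Readout after 72 hr at 37 degree celsius was CellTiter-Glo luminescence.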

[5] = test system: CAOV3; assay: Primary qHTS to identify gynecologic anti-cancer compounds using libraries of approved drugs and bioactive compounds (AID 1345084); details: Gynecologic cancer cell panel viability, ATPlite luminescence, 48 h; series mostly up to 57.5 µM; note: nearly all actives have a fitted effect of over 55% in size; note: potency is the fitted concentration of half-maximal effect; for activity change, negative = cytotoxicity: % is set by controls: 0 for no effect and ±100 for the full control effect
How it was run: (§3)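 Cells, 1,000 per well, were allowed to settle for 16 h at 37 C before compound addition. Five concentrations were tested for 48 h, and viability was read by ATPlite luminescence after 15 min at room temperature.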

[6] = test system: CASKI; assay: as above; details: Gynecologic cancer cell panel viability, ATPlite luminescence, 48 h; series mostly up to 57.5 µM
How it was run: as §3

[7] = test system: Es-2; assay: as above; details: Gynecologic cancer cell panel viability, ATPlite luminescence, 48 h; series mostly up to 57.5 µM
How it was run: as §3

[8] = test system: HeLa; assay: as above; details: Gynecologic cancer cell panel viability, ATPlite luminescence, 48 h; series mostly up to 57.5 µM
How it was run: as §3

[9] = test system: Hek293T; assay: as above; details: Gynecologic cancer cell panel viability, ATPlite luminescence, 48 h, control line for the selectivity index; series mostly up to 57.5 µM
How it was run: as §3

[10] = test system: JEG-3; assay: as above; details: Gynecologic cancer cell panel viability, ATPlite luminescence, 48 h; series mostly up to 57.5 µM
How it was run: as §3

[11] = test system: OV90; assay: as above; details: Gynecologic cancer cell panel viability, ATPlite luminescence, 48 h; series mostly up to 57.5 µM
How it was run: as §3

[12] = test system: C33A; assay: as above; details: Gynecologic cancer cell panel viability, ATPlite luminescence, 48 h; series mostly up to 57.5 µM
How it was run: as §3

[13] = test system: CRL-7250; assay: Cytotoxic Profiling of Annotated Libraries Using Quantitative High-Throughput Screening (AID 1296008); details: Five cell lines viability, CellTiter-Glo ATP luminescence, 48-72 h; max response: active compounds read low; note: nearly all actives have a fitted effect of over 60% in size; note: potency is the fitted concentration of half-maximal effect; for max response: % is set by controls: 0 for no effect and ±100 for the full control effect
How it was run: as §1

[14] = test system: NIH3T3; assay: qHTS assay to identify novel small-molecules to repurpose for Merkel cell carcinoma treatment (AID 1296009); details: MCC and control cell lines, CellTiter-Glo viability, 72 h; series mostly up to 44.8 µM; note: nearly all actives have a fitted effect of over 60% in size
How it was run: as §2

FC(F)(F)c1ccc(CNc2ccc(Cc3c[nH]c4ncc(Cl)cc34)cn2)cn1
active: Potency [1] 26.3 µM

Cc1cc2c(c(=O)o1)C=C1CC[C@H]([C@H](C)Cn3cnc(=N)c4[nH]cnc43)C[C@@H]1O2
inactive: outcome [2] | max response [3] -1.79% | outcome [4] | Potency [5] | Potency [6] | Potency [7] | Potency [8] | Potency [9] | Potency [10] | Potency [11]
active: Potency [1] 8.2 µM

OC(c1ccc(-c2ccc(CN3CCN(Cc4ccncc4)CC3)cc2)c(F)c1)(C(F)(F)F)C(F)(F)F
active: Potency [1] 5.17 µM
inactive: max response [2] -9.47% | max response [3] -11.3% | Potency [12] | Potency [5] | Potency [6] | Potency [7] | Potency [8] | Potency [9] | Potency [10] | Potency [11]

CCn1c(=O)c(-c2ccc(Cl)cc2Cl)cc2cnc(Nc3ccc(N4CCNCC4)c(F)c3)nc21
active: Potency [13] 1.16 µM | Potency [3] 1.03 µM
inactive: Potency [12] | Potency [5] | Potency [6] | Potency [7] | Potency [9] | Potency [10] | Potency [11]

CC(=O)C1(C)CCC2C3C=C(C)C4=CC(=O)CCC4(C)C3CCC21C (stereo not drawn)
inactive: max response [2] -54.8% | max response [3] -16.2% | Potency [12] | Potency [5] | Potency [6] | Potency [7] | Potency [10] | Potency [11]
active: Potency [1] 10.3 µM | Potency [8] 14.1 µM

CC(C)c1ccc(NC(=O)c2cccs2)c(-c2nc3ccccc3[nH]c2=O)c1
inactive: max response [13] 4.02% | max response [3] 0.611% | Potency [12] | Potency [5] | Potency [7] | Potency [8] | Potency [9] | Potency [10] | Potency [11]

CCc1cnc(N2CCC(c3nc(COc4ccc(-n5cnnn5)cc4)cs3)CC2)nc1
active: Potency [1] 13 µM
inactive: outcome [2] | max response [3] -9.02% | outcome [4] | Potency [12] | Potency [6] | Potency [8] | Potency [10] | Potency [11]

COC(=O)N1CC2(CC2)C[C@H](C(=O)NO)[C@H]1C(=O)N1CCN(c2ccccc2)CC1
inactive: outcome [3] | Potency [14]
active: Potency [1] 23.4 µM | Potency [2] 26.3 µM

O=C1C[C@]23C=CCN4CCC5c6cc7c(cc6N1[C@@]5(CC2)C43)OCO7 (stereo partly drawn)
inactive: max response [13] -12% | max response [3] -4.65% | Potency [12] | Potency [5] | Potency [6] | Potency [7] | Potency [8] | Potency [9] | Potency [10] | Potency [11]

c1cc(NCCc2c[nH]c3ccccc23)cc(Nc2ccncc2)c1
inactive: max response [1] -111% | outcome [2] | max response [3] -50.3% | outcome [4] | Potency [12] | Potency [6] | Potency [7] | Potency [8] | Potency [9] | Potency [10] | Potency [11]

CC1CCCC(O)CCC/C=C/c2cc(OS(=O)(=O)O)cc(O)c2C(=O)O1 (stereo not drawn)
inactive: max response [1] -20.5% | max response [2] 0.348% | outcome [3] | Potency [14] | Potency [12] | Potency [6] | Potency [7] | Potency [8] | Potency [9] | Potency [10] | Potency [11]

O=C(Nc1ccc(CN2CCOCC2)cc1)c1ccc(-c2cccc(Cl)c2)o1
inactive: max response [2] -23.4% | max response [3] 1.97% | Potency [12] | Potency [5] | Potency [6] | Potency [7] | Potency [8] | Potency [9] | Potency [10]
active: Potency [1] 9.2 µM

Nc1nc(Cl)nc2c1ncn2C1OC(CO)C(O)C1F (stereo not drawn)
active: Potency [1] 2.06 µM | Potency [2] 1.46 µM | Potency [3] 1.03 µM | Potency [5] 0.631 µM | Potency [6] 3.98 µM
inactive: Potency [12] | Potency [8] | Potency [11]

C=C1CO[C@@]2(O[C@H]3CC4C5CC=C6C[C@@H](O)C[C@@H](O[C@@H]7OC[C@H](O)[C@H](O[C@@H]8OC[C@@H](O)[C@H](O)[C@H]8O)[C@H]7O[C@@H]7O[C@@H](C)[C@H](OC(C)=O)[C@@H](OC(C)=O)[C@H]7OC(C)=O)[C@]6(C)C5CC[C@]4(C)[C@@H]3[C@@H]2C)[C@@H](O)[C@H]1OC1OC(C)C(O)C(O)C1O (stereo partly drawn)
active: Potency [11] 2.82 µM
inactive: max response [1] -19.9% | outcome [2] | outcome [3] | outcome [4] inactive [at 9.27 µM] | outcome [14] inactive [at 9.27 µM] | activity change, negative = cytotoxicity [5] -13% [at 6.55 µM] | activity change, negative = cytotoxicity [6] -16.5% [at 6.55 µM] | activity change, negative = cytotoxicity [7] -0.0762% [at 6.55 µM] | activity change, negative = cytotoxicity [8] -7.77% [at 6.55 µM] | activity change, negative = cytotoxicity [9] -3.45% [at 6.55 µM] | activity change, negative = cytotoxicity [10] -10.9% [at 6.55 µM]

C[C@@H]1COCCN1c1cc(=O)n2c(n1)N(Cc1cncc(Cl)c1)[C@H](C(F)(F)F)CC2
active: Potency [1] 4.17 µM
inactive: max response [2] -6.64%

NC(=O)c1cnc(N[C@@H]2CCCC[C@@H]2N)nc1Nc1cccc(-n2nccn2)c1
active: Potency [1] 11.7 µM | Potency [2] 13.2 µM | Potency [3] 23.4 µM

CCn1c(-c2nonc2N)nc2c(C#CC(C)(C)O)ncc(OCC3CCCNC3)c21 (stereo not drawn)
inactive: outcome [2] | outcome [3] | outcome [4] | Potency [14] | Potency [7] | Potency [8] | Potency [10]
active: Potency [1] 0.82 µM

CCN1CCN(Cc2ccc(NC(=O)c3ccc(C)c(Oc4ncnc5[nH]c(C)cc45)c3)cc2C(F)(F)F)CC1
active: Potency [1] 13 µM

COc1ccc2c(c1)C(C(=O)N(Cc1ccc(N(C)C)cc1)c1ccc(C(C)C)cc1)CCC2 (stereo not drawn)
active: Potency [1] 11.6 µM
inactive: max response [2] -43.6% | max response [3] 3.67% | Potency [12] | Potency [6] | Potency [7] | Potency [8] | Potency [9] | Potency [10] | Potency [11]

O=C(Nc1ccccc1)N1CCC(Cc2cnc3ccccc3c2)CC1
inactive: max response [1] -99.9% | max response [2] -1.9% | max response [3] 2.45% | Potency [12] | Potency [5] | Potency [6] | Potency [7] | Potency [8] | Potency [9] | Potency [10] | Potency [11]

CC(C)n1nc(C#Cc2ccccc2)c2c(N)ncnc21
inactive: Potency [6] | Potency [7] | Potency [8] | Potency [9] | Potency [11]
active: Potency [13] 16.4 µM | Potency [3] 11.6 µM

CC(C)(C)c1ccc(-c2nc3c(N4CCN(Cc5ccc6nccnc6c5)CC4)cccc3[nH]2)cc1
inactive: max response [2] -27.9%
active: Potency [1] 4.11 µM

CCS(=O)c1nc(-c2cccc(OCc3ccccc3)c2)cc(C(F)(F)F)n1 (stereo not drawn)
inactive: max response [13] 1.1% | Potency [6] | Potency [7] | Potency [8] | Potency [11]
active: Potency [3] 18.4 µM

CCc1ccccc1OC[C@@H](O)CN[C@H]1CCCc2ccccc21
active: Potency [1] 23.1 µM
inactive: outcome [2] | max response [3] -24.4% | outcome [4] | Potency [12] | Potency [5] | Potency [6] | Potency [7] | Potency [8] | Potency [9] | Potency [10] | Potency [11]

CC1(C)CCCC2(C)C1C(=O)C=C(C(=O)O)C2(O)C(=O)O (stereo not drawn)
inactive: max response [13] -16% | max response [3] -3.77% | Potency [12] | Potency [5] | Potency [6] | Potency [7] | Potency [8] | Potency [9] | Potency [10] | Potency [11]
